This note sets out measurements from PubChem BioAssay (NCATS).

The nature of test [1]: Viability qHTS for spleen associated tyrosine kinase inhibitor (SYKi) naive MV4-11 cells (AID 1963823). Note: nearly all actives have a fitted effect of over 40% in size. The procedure, abridged:
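SYK inhibitor-naive MV4-11 cells, 500 per well, exposed to compounds for 72 hr at 37 C, 5% CO2. Viability read as CellTiter-Glo luminescence after 10 min at room temperature.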
(In general: In qHTS, concentration-response curves come from the screen itself.)

Test [2] can be described thus: Cellular viability qHTS for adrenocortical cancer (ACC) cell line SW-13 (AID 1963989).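 For activity (max response): cells grown in serum-free medium with ITS supplement; % is set by controls: 0 for no effect and ±100 for the full control effect.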 Note: nearly all actives have a fitted effect of over 65% in size. The following applies: SW-13 ACC cells viability, CellTiter-Glo, 48 h; activity (max response): hits give low values. The procedure, abridged: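 Luminescent ATP read-out (CellTiter-Glo, 20 min at room temperature) measured metabolically competent SW-13 cells after 48 h compound treatment. Final concentrations spanned up to 46 uM; bortezomib served as positive control.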

A short description of test [3]: Cellular viability qHTS for adrenocortical cancer (ACC) cell line NCI-H295R (AID 1963990). Note: nearly all actives have a fitted effect of over 60% in size. The procedure, abridged: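 IC50 and maximal efficacy derive from four-parameter logistic modelling of titration curves, with reads scaled between DMSO-only wells (0%) and doxorubicin hydrochloride (100% inhibition). Compounds spanned up to 46 uM over 48 h.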

Each structure is given as a SMILES string. Inconclusive results are not listed. Values without a mark were called inactive. Activity calls are given as the source filed them. Calls come from the whole dose curve; as a rule, active = well fitted curve in the direction sought with a large enough effect; inconclusive = small, poorly fitted or top-dose-only effect, or another doubt; inactive = no such curve, though single readings can be large; an effect the other way counts as inactive or inconclusive.
Potency is the fitted concentration of half-maximal effect.

Turning to `O=C1CN(/N=C/c2ccc([N+](=O)[O-])o2)C(=O)N1`, the Potency result in test [1] was “inactive”. In test [2], the activity (max response) was -20.9%. Also, in test [3], the Potency is 18.4 µM (active).
For `O=C1NC(=O)C(c2ccccc2)(c2ccccc2)N1` the same measures were “inactive”, -5.02% and “inactive”.
Consider `C[C@]12CCC3[C@@H](CC[C@H]4NC(=O)C=C[C@]34C)[C@@H]1CC[C@@H]2C(=O)Nc1cc(C(F)(F)F)ccc1C(F)(F)F` (stereo partly drawn), for which, in test [1], the Potency was 10.5 µM (active). The activity (max response) in test [2] was -0.361%. Further, the Potency result in test [3] was “inactive”.
On to `CC(C)(C(=O)O)c1ccc(C(O)CCCN2CCC(C(O)(c3ccccc3)c3ccccc3)CC2)cc1` (stereo not drawn), for which the Potency entry in test [1] and in test [3] was “inactive” in each case. Moreover, the activity (max response) in test [2] is -2.55%.
Consider `CCCCCCCCCCCCSCCOCCO`, for which the Potency entry in test [1] and in test [3] was “inactive” each time. Moreover, the activity (max response) in test [2] was -3.34%.
As to `COc1cc(-c2cn(C)c(=O)c3cnccc23)cc(OC)c1CN(C)C`, the Potency entry in test [1] and in test [3] was “inactive” in each case. The activity (max response) in test [2] is -6.63%.
For `CC[C@H]1OC(=O)[C@H](C)[C@@H](O[C@H]2C[C@@](C)(OC)[C@@H](O)[C@H](C)O2)[C@H](C)[C@@H](O[C@@H]2O[C@H](C)C[C@H](N(C)C)[C@H]2O)[C@](C)(O)C[C@@H](C)C(=O)[C@H](C)[C@@H](O)[C@]1(C)O`, the Potency entry in test [1] and in test [3] was “inactive” each time. Moreover, the activity (max response) in test [2] is 4.41%.
Regarding `COc1ccc(C(=O)N2CCN(c3ccc4c(c3)CCC(=O)N4)CC2)cc1OC`, the Potency entry in test [1] and in test [3] was “inactive” each time. Also, the activity (max response) in test [2] was 5.3%.
Regarding `CC1=C(/C=C/C(C)=C/C=C/C(C)=C/C=C/C=C(C)/C=C/C=C(C)/C=C/C2=C(C)CCCC2(C)C)C(C)(C)CCC1`, the Potency in test [1] was 23.5 µM (active). In addition, the activity (max response) in test [2] is -7.78%. In test [3], the Potency entry is “inactive”.
Regarding `C[C@@H](O)[C@H]1C(=O)N2C(C(=O)O)=C(S[C@@H]3CN[C@H](CNS(N)(=O)=O)C3)[C@H](C)[C@H]12`, the Potency entry in test [1] and in test [3] was “inactive” throughout. In test [2], the activity (max response) was 7.35%.
Regarding `CCN(CC)CCCC[C@H](NC(=O)[C@H](CC(C)C)NC(=O)[C@H](C)NC(=O)[C@H](Cc1ccccc1)NC(=O)c1ccc(C(C)(C)C)cc1)C(=O)N[C@@H](CO)C(=O)OC`, the Potency result in test [1] and in test [3] was “inactive” each time. Moreover, the activity (max response) in test [2] was -29.2%.
As to `C#C[C@]1(OC(C)=O)CC[C@H]2[C@@H]3CCC4=C/C(=N/O)CC[C@@H]4[C@H]3CC[C@@]21CC`, the Potency is 26.6 µM (active) in test [1] and 20.6 µM (active) in test [3].
On to `CN1C(N)=N[C@](C)(c2cc(NC(=O)c3ccc(F)cn3)ccc2F)CS1(=O)=O`, for which the Potency result in test [1] and in test [3] was “inactive” in each case. In addition, the activity (max response) in test [2] was -4.84%.
Consider `C[C@H](CCC(=O)O)[C@H]1CC[C@H]2[C@@H]3[C@H](O)C[C@@H]4C[C@H](O)CC[C@]4(C)[C@H]3CC[C@]12C`, for which the Potency entry in test [1] and in test [3] was “inactive” each time.
On to `C1CCN2C[C@@H]3C[C@@H](CN4CCCC[C@@H]34)[C@H]2C1`, for which the Potency entry in test [1] and in test [3] was “inactive” throughout. Also, in test [2], the activity (max response) is -0.968%.
For `Oc1ccc(/C=C/c2cc(O)cc(O)c2)cc1`, the Potency in test [1] was 16.6 µM (active). In addition, the Potency result in test [3] is “inactive”.
`C[C@H]1[C@H](O)O[C@@H]2O[C@@]3(C)CC[C@H]4[C@H](C)CC[C@@H]1[C@@]24OO3`: the Potency in test [1] was 0.731 µM (active); in test [2] it was 12.6 µM (active); in test [3], 3.55 µM (active).
For `Cc1cc(CCCOc2c(C)cc(-c3noc(C(F)(F)F)n3)cc2C)on1`, the Potency result in test [1] and in test [3] was “inactive” each time. For the same compound, the activity (max response) in test [2] is -14.2%.
For `Cc1ncc(CO)c(CO)c1O`, the Potency in test [1] is 3.76 µM (active). In addition, in test [2], the activity (max response) was 1.35%. For the same compound, the Potency result in test [3] is “inactive”.
Turning to `CC(C(O)c1ccc(O)cc1)N1CCC(Cc2ccccc2)CC1` (stereo not drawn), the Potency result in test [1] and in test [3] was “inactive” each time. Further, the activity (max response) in test [2] is -9.39%.
For `CCN1CCC[C@H]1CNC(=O)c1c(OC)ccc(Br)c1OC`, in test [1], the Potency is 6.68 µM (active). In addition, the activity (max response) in test [2] is -0.795%. Besides, the Potency result in test [3] was “inactive”.
The like results for `Cc1cccc(-c2[nH]c(CNc3ccccc3F)nc2-c2ccc3ncnn3c2)n1` were, in that order, 13 µM (active), -16.8% and “inactive”.
As to `Cc1c(O)cccc1C(=O)N[C@@H](CSc1ccccc1)[C@H](O)CN1C[C@H]2CCCC[C@H]2C[C@H]1C(=O)NC(C)(C)C`, the Potency in test [1] was 23.7 µM (active); in test [2], 20.6 µM (active); in test [3] it was 6.51 µM (active).
Consider `O=C(O)c1ccc(-n2nc(-c3ccccc3O)nc2-c2ccccc2O)cc1`, for which the values for the Potency in test [1] and in test [3] were 16.8 µM (active) and 31.6 µM (active), respectively.
For `Cc1ncc(CSSCc2cnc(C)c(O)c2CO)c(CO)c1O`, the Potency result in test [1] and in test [3] was “inactive” throughout. Also, the activity (max response) in test [2] is 9.04%.
As for `C=C1C(=O)O[C@@H]2[C@H]3O[C@]3(C)CC/C=C(\C)CC[C@@H]12`, the Potency is 2.35 µM (active) in test [1] and 10 µM (active) in test [3].
